High-throughput results (PubChem BioAssay)
hERG WT inh: blocks the wildtype human KCNH2 potassium channel. U2OS, BacMam KCNH2, thallium flux FluxOr; stronger effect = lower value. AID 720551. activity change, % at 1.84 µM. 0.37% of 340,000 active. Q12809;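 active = maximum activity change below -70%; inconclusive = maximum activity change between -70% and -50%; inactive = maximum activity change above -50%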; also: % is scaled to controls: 0 for no effect and ±100 for the full control effect
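U2OS cells transduced with wild-type KCNH2 virus are loaded with FluxOr dye for 45 min, and thallium flux is measured in kinetic reads before and after stimulation buffer. Rate constants are normalized to DMSO controls.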
12-LOX inh: ALOX12 (human) lipoxygenase inhibition. purified 12hLO, xylenol orange hydroperoxide absorbance. 1.1% of 580,000 active. AID 1671190. P18054. Potency, µM (doses to about 108 µM), without a hit: at the highest dose activity change, negative = inhibition, usual class: inhibitors; also: potency is read from the fitted curve at half-maximal effect; % is scaled to controls: 0 for no effect and ±100 for the full control effect
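Purified human 12hLO (150 nM final) in 25 mM Hepes, 0.01% Triton X-100, pH 7.0 was preincubated 15 min at room temperature with compound. Then 40 uM arachidonic acid was added, 30 min. Hydroperoxide was read by Fe-XO absorbance ratio 573/405 nm.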
KCNH2 3.1 inh: KCNH2 3.1 (human) potassium channel inhibition. U2OS KCNH2 3.1, thallium flux FluxOr; stronger effect = lower value. activity change, % (tested at about 1.8 µM). 0.95% of 340,000 active;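 active = maximum activity change below -70%; inconclusive = maximum activity change from -70% to -50%; inactive = maximum activity change above -50%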;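 also: thallium influx rate constant from kinetic fluorescence after stimulation buffer; % is scaled to controls: 0 for no effect and ±100 for the full control effect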
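Normalized rate constant (relative to positive and negative DMSO controls) derived from a 2 min kinetic fluorescence read after stimulation; U2OS cells expressing the 3.1 isoform via virus at 1.77 x 10^8 /mL.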
AT treatment: candidate therapy for ataxia-telangiectasia; F2112 A-T fibroblasts, KAP-1 phosphorylation AlphaLISA; neocarzinostatin DNA damage 30 min before lysis; Potency, µM (doses to about 57.5 µM), for the others: at the top dose activation, most hits filed as activators; 0.19% of 320,000 active; AID 485349; also: potency is read from the fitted curve at half-maximal effect; % of control where 0% means no effect; nearly all actives have a fitted effect of over 45% in size
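hTERT-immortalized A-T patient fibroblasts (F2112), 500 cells/well in OPTI-MEM, 1% FBS, got compounds for 60 min, then NCS for 30 min at 37C. Lysates were then assayed for phospho-KAP-1 by AlphaLISA (anti-pKAP1 donor, anti-KAP1 acceptor beads), 6 hr at 25C.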
Starred values were filed as active, the others as inactive; u = inconclusive; x = no result given; ! = a repeat was not active; [ ] = remark or other dose. In the library only some 1.8% were active in any assay of this set; here they are far more common. Unless noted, calls follow the shape of the dose curve; as a rule, active = well fitted curve in the direction sought with a large enough effect; inconclusive = small, poorly fitted or top-dose-only effect, or another doubt; inactive = no such curve, though single readings can be large; an effect the other way counts as inactive or inconclusive.

SMILES	hERG WT inh	12-LOX inh	KCNH2 3.1 inh	AT treatment
COCCNC(=O)CSc1cc(C)c2cc(C)cc(C)c2n1	x	43%	x	x
Cc1ccc(-n2c(SCc3cccc(C)c3)nc3c(=O)[nH]cnc32)cc1	x	16%	x	x
COc1cccc(-c2nc(CS(=O)(=O)CC(=O)Nc3c(C)cccc3C)c(C)o2)c1	3	32%	-104*	0%
Cc1nn2c(c1-c1cccnc1N1CCOCC1)N(CCC(C)C)CCC2	x	18µM*	x	x
O=C(Nc1ccccc1Cl)C1CN(S(=O)(=O)C2CC2)CC12CCCCC2 (centres undefined)	x	6%	x	x
COc1ccc(N2CSC3=C(C#N)C(c4cccc(OC)c4OC)CC(=O)N3C2)cc1 (centres undefined)	-2	11µM*	0	1%
CCCn1nc(C)cc1CN(C)c1ccc(NC(=O)c2ccc(OC)cc2)cc1C(=O)O	x	4.5µM*	x	x
O=C(CN1CCOCC1)N1c2ccccc2Sc2ccccc21	-13	5%	-3	0%
O=C1C([N+](=O)[O-])=C(O)c2cccc3cccc1c23	x	x	x	28µM*
COc1ccc2c(C)c(CC(=O)NCc3ccc(F)cc3)c(=O)oc2c1OC	x	22%	x	x
O=C(CCCN1C(=O)c2ccc(Br)cc2C1=O)OCc1cccc([N+](=O)[O-])c1	x	0%	x	x
COCC1CN(C)CC12CCN(S(=O)(=O)c1ccc(F)c(Cl)c1)CC2 (centres undefined)	x	21%	x	x
CCOC(=O)NC(=O)CSc1nc2ccc(C)cc2[nH]1	2	-3%	-116*	10%
Cc1oc(-c2cccs2)nc1C(=O)NCC(C)(C)N1CCOCC1	x	27%	x	x
COc1ccc(OCC(=O)Nc2ccc3c(c2)nc(CCN2CCC(C)CC2)n3C)cc1	1	23%	-31	-4%
NC(=O)[C@H]1C[C@@H](O)[C@H](O)[C@H]2[C@@H]1SC(=Nc1ccc(Cl)cc1)N2CC1CCCCC1	x	28µM*	x	x
O=C(O)CCC(=O)Nc1ccc2[nH]cc(C(C(=O)O)N3CCN(c4ccccc4)CC3)c2c1 (centres undefined)	x	-10%	x	x
O=C1Nc2cc(C(=O)NCCN3CCCCCC3)ccc2S/C1=C/c1ccccc1F	44	28µM*	-45	x
Cc1cc(NC(=O)CCn2ccn3nc4c(c3c2=O)CCCC4)ccc1F	x	27%	x	x
O=C1CCCN1CCCNc1ncnc2c1[nH]c1ccc(Cl)cc12	-6	7%	-2	-3%
COc1ccc(NC(=O)CCc2c(C)c3ccc(OC)cc3oc2=O)cc1	x	45%	x	x
N#CC1=C(S)N(c2ccc(F)cc2)C(c2ccco2)NC1=O (centres undefined)	2	45µM*	4	13%
c1ccc(Oc2cc(-c3ccccc3)nc(-c3ccccc3)n2)cc1	-5	3%	-8	8%
CC(=O)Nc1ccc(/C(N=Nc2ccccc2)=N/N=C(N)N)cc1	5	40µM*	x	x
c1cnc(N2CCN(Cc3ccc4c(c3)OCO4)CC2)nc1	32	22µM*!	-8	1%
SMILES	hERG WT inh	12-LOX inh	KCNH2 3.1 inh	AT treatment
O=C(CCc1nc2ccccc2[nH]1)Nc1ccc2c(c1)OCO2	2	1%	-198*	-1%
COC(=O)C1CCC(=S)N1C(=O)c1ccccc1 (centres undefined)	-1	8.9µM*	-3	-1%
Cc1ccc(Nc2nnc(SCC(=O)NCC3CCCO3)s2)cc1 (centres undefined)	-3	4%	16	-2%
Cc1cccc(NC(=O)c2cc3c(cc2C)OCCCO3)c1	x	-1%	x	x
CC(C)(C)c1ccc(/C=N/NC(=S)NCc2ccccc2)cc1	1	45µM*	1	3%
CC(C)(C)c1ccc(OCCNC(=S)Nc2ccccc2)cc1	1	45µM*	-16	1%
COCCn1c(=S)[nH]c2sc3c(c2c1=O)CCC(C)C3 (centres undefined)	-11	u	16	-2%
Cc1ccc(C(C)NC(=O)C2CCCCC2)cc1C (centres undefined)	x	42%	x	x
CCN1CCN(C(CNS(=O)(=O)c2cccs2)c2cccnc2)CC1 (centres undefined)	16	-6%	-462*	-8%
O=C(Cc1c(Cl)cccc1Cl)NCc1coc(-c2cccs2)n1	x	35%	x	x
CCOc1cc(C(=O)N2CCC(CC3CC(c4ccccc4)=NO3)(C(=O)NCc3ccc(OC)cc3)CC2)cc(OCC)c1OCC (centres undefined)	9	u	-8	x
